Most compounds without a hit are left out; they make up all but 1.3% or so of the library.
MBNL1 CUG block: blocks human MBNL1 binding to CUG repeat RNA. Q9NR56. TR-FRET MBNL1-His/biotin-(CUG)12 binding, 665/545 ratio. Potency, µM (titrated, usually from 57.5 µM), inactives show top-dose activity change, negative = inhibition, most hits filed as inhibitors. actives 0.036% (n = 280,000). AID 2675; active = well fitted inhibition curve with a large enough effect in the signal ratio, with a control signal flat, not every such curve was filed as active; inconclusive = small, poorly fitted or top-dose-only effect, or effect the other way, or a change in a side signal; inactive = no such curve, though single readings can be large or run the other way; the % refers to the signal ratio; also: potency is read from the fitted curve at half-maximal effect; % is scaled to controls: 0 for no effect and ±100 for the full control effect
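Inhibition of protein-RNA binding appears as loss of TR-FRET between terbium anti-His antibody on MBNL1-His and streptavidin-XL665 on biotin-(CUG)12. Activity is normalized to buffer-only and uninhibited-complex controls.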
KCNH2 3.1 inh: KCNH2 3.1 (human) potassium channel inhibition. U2OS KCNH2 3.1, thallium flux FluxOr; active compounds read low. activity change, % (tested at about 1.8 µM). actives 0.95% (n = 340,000);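 active = maximum activity change below -70%; inconclusive = maximum activity change from -70% to -50%; inactive = maximum activity change above -50%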;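 also: thallium influx rate constant from kinetic fluorescence after stimulation buffer; % is scaled to controls: 0 for no effect and ±100 for the full control effect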
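Steps: virus added to U2OS suspension (4 h, RT, dark); medium with 10% FBS added, cells plated, 37 C overnight; FluxOr/Red40 loading buffer 45 min RT; stimulation buffer, 2 min kinetic read; rate constant normalized.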
TRPV1 ag: agonists of human vanilloid receptor 1 (TRPV1) | AID 540275 | Q8NER1 | TRPV1-expressing cells, Fluo-8 calcium influx, agonist mode | activation, % at 8.33 µM | actives 0.19% (n = 320,000); in the data active = activation above about 80%; inconclusive = between about 30% and that limit; also: 0% is about no effect
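Cells expressing TRPV1 were dye-loaded with Fluo-8 and read kinetically: 10 s baseline, 3 min after compound (agonist portion), then 2 min after EC20 capsaicin (allosteric enhancer portion). Calcium-bound dye fluorescence at 480/520 nm.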
KCNH2 WT inh: inhibitors of human wildtype KCNH2 potassium channel; activity change, % at 1.84 µM; AID 720551; Q12809; U2OS, BacMam KCNH2, thallium flux FluxOr; active compounds read low; actives 0.37% (n = 340,000);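 active = maximum activity change below -70%; inconclusive = maximum activity change between -70% and -50%; inactive = maximum activity change above -50%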; also: % is scaled to controls: 0 for no effect and ±100 for the full control effect
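U2OS cells were transduced with wild-type KCNH2 virus (2.03 x 10^8 / mL) for 4 h at room temperature, then cultured overnight at 37 C. Thallium flux was read with FluxOr dye. Rate constants were normalized to DMSO controls.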
TRPV1 PAM: enhances activation of the human vanilloid receptor TRPV1 | Q8NER1 | TRPV1-expressing cells, Fluo-8 calcium influx, capsaicin EC20 potentiation | potentiation, % at 8.33 µM | actives 0.02% (n = 320,000) | AID 540277; in the data active = potentiation above about 80%; inconclusive = between about 30% and that limit; also: 0% is about no effect
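TRPV1-expressing cells were cultured overnight at 35.5C and loaded with Fluo-8 calcium dye for 40 to 90 min at room temperature. After a 10 s baseline, compound was added and calcium influx was read kinetically for 3 min (ex 480/em 520 nm).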
An asterisk follows results filed as active; ? = inconclusive; . = no result given.

SMILES	MBNL1 CUG block	KCNH2 3.1 inh	TRPV1 ag	KCNH2 WT inh	TRPV1 PAM
Cc1nn(-c2ccccc2)c(Cl)c1C(=O)OCC(=O)NCCc1ccccc1	-1.4%	-37.7	-1.7	3.0	-10.9
COc1ccc(-c2onc(C)c2-c2cscn2)c(O)c1	-2.4%	-0.9	1.9	-4.0	3.6
Cc1nc2c(S(=O)(=O)c3ccccc3)cnn2c(C)c1C	-1.8%	11.2	1.7	18.7	82.2*
CC(C)(O)C#Cc1ccc(C(=O)NC2CCCCC2)s1	2.4%	-80.8*	0.2	1.1	2.2
CCOc1ccc(CN(C)CC(=O)NCc2ccccc2Cl)cc1	-2.3%	7.5	?	-85.0*	9.3
CC(C)COC(=O)C(C#N)c1nc2ccccc2nc1N1CCN(Cc2ccccc2)CC1 (configuration not stated)	11.6%	-48.8	18.6	-46.7	-1.5
CCC(C)Sc1cc(-c2nc3cc(C)ccn3c2NC2CCCCC2)ccc1OC (configuration not stated)	.	-4.9	.	37.9	.
COc1ccc(CN2CCCC(C(=O)N(C)Cc3ccccc3)C2)cc1OC (configuration not stated)	-3.0%	-75.1*	-1.0	-9.0	1.7
CC(C)[C@H](NS(=O)(=O)c1ccccc1)C(=O)OCC(=O)N1N=C(c2ccc(Cl)cc2)CC1c1ccco1 (some centres not stated)	?	-74.9*	-1.0	-13.0	-9.3
CC(C)(/C=N/NC(=O)CSCc1ccccc1Cl)CCC#N	1.2%	-21.3	15.6	-2.3	-23.7
COc1cccc(CN(C)C(=O)c2cccc(S(=O)(=O)N3CCN(c4ccccc4)CC3)c2)c1OC	.	-5.6	.	8.2	.
O=C(NCCCCNC(=O)c1ccc(F)cc1)c1ccc(F)cc1	-0.8%	5.0	-0.5	-1.5	1.7
FC(F)(F)c1ccc(/C=N/n2c(C3CCCCC3)n[nH]c2=S)cc1	-1.4%	-1.6	13.7	-1.1	0.1
CN(CC(=O)Nc1cccc(F)c1)CC(=O)Nc1ccccc1Oc1ccccc1	10.2%	-8.7	?	-3.9	-5.6
COc1ccc(S(=O)(=O)NCCC(=O)N2CCCN(C)CC2)cc1	.	2.4	1.1	-3.7	-11.0
CN(C)c1ccc(NC(=O)c2cccc([N+](=O)[O-])c2)c2ccccc12	?	25.0	83.0*	-8.4	-12.3
COC(=O)c1ccc(OCC2c3cc(OC)c(OC)cc3CCN2C(=O)c2ccco2)cc1 (configuration not stated)	1.4%	-173.3*	-2.9	-3.0	12.5
CC(=O)Nc1ccc(Sc2ncccc2C(=O)Nc2ccc(OC(F)(F)F)cc2)cn1	-10.7%	-86.2*	-4.3	0.9	9.0
CCOc1cc(S(=O)(=O)N2CCN(Cc3ccccc3)CC2)ccc1Br	1.3%	-81.6*	1.7	-9.9	-4.4
CCOc1ccc(CN(CC)C(=O)c2ccc3c(c2)[nH]c(=O)c(=O)n3CC)cc1OC	-2.5%	-4.5	1.3	1.0	1.1
Cc1ccc(-c2nc(NC(=O)c3nn(C)cc3[N+](=O)[O-])sc2C)cc1C	14.3%	-82.5*	-0.7	3.7	-11.5
Cc1cc(C)c(S(=O)(=O)N2CCCC(C(=O)NC3CCCC3)C2)c(C)c1 (configuration not stated)	-5.1%	4.7	19.0	-5.4	12.5
O=C(C1CCN(C2CCN(CC3CC=CCC3)CC2)CC1)N1CCOCC1 (configuration not stated)	1.4%	-14.9	0.7	9.4	-12.8
CC(C(=O)N(C)c1ccccc1)N1CCN(C(=O)c2ccccc2)CC1 (configuration not stated)	3.8%	-4.2	-0.7	-5.3	9.9
Cc1c(C(=O)N2CCN(CC(=O)Nc3ccccc3Cl)CC2)oc2ccc(Br)cc12	.	-73.4*	12.5	-28.7	-27.7
SMILES	MBNL1 CUG block	KCNH2 3.1 inh	TRPV1 ag	KCNH2 WT inh	TRPV1 PAM
CCN(CC(=O)NCc1cccs1)C(=O)c1cccc(S(=O)(=O)N2CCc3ccccc32)c1	-1.8%	-11.6	2.5	4.6	-17.0
CCCN(C(=O)c1cc(S(=O)(=O)N(C)c2ccc(OCC)cc2)ccc1C)C1CCS(=O)(=O)C1 (configuration not stated)	.	7.7	3.4	3.8	0.9
COc1ccc(S(=O)(=O)N2CCN(C)CC2)cc1Br	12.5%	-2.8	-1.5	0.2	1.3
Nc1nc(CN2CCCCCC2)nc(Nc2ccc(F)cc2)n1	-16.8%	-72.5*	-3.1	28.1	30.0
CCCn1c(N)c(C(=O)CN(C)CC(=O)Nc2cc(C)ccc2C)c(=O)[nH]c1=O	.	-70.0*	1.7	-2.5	3.7
CN1C(=O)/C(=C\c2ccccc2F)Sc2ccc(C(=O)NC3CCN(Cc4ccccc4)CC3)cc21	12.7%	-80.6*	2.8	-83.2*	6.0
CCc1cc2cc(C)cc(C)c2[nH]c1=S	11.0%	-95.9*	3.8	-1.0	22.1
O=C(NC1CCN(CC(=O)N(c2ccccc2)c2ccccc2)CC1)c1ccc([N+](=O)[O-])cc1	?	-110.5*	-5.2	-76.6*	4.3
COc1ccc(C(=O)N2CCN(c3ccc(NC(=O)Cc4ccccc4)cc3)CC2)cc1	-0.8%	-83.4*	0.8	-24.6	4.5
